NCOA1 inh = SRC1 coactivator transcriptional activity inhibitors, primary screen, cell-based, luminescence | HEK293 GAL4-SRC1 luciferase reporter | AID 588354, 2011 | Nuclear receptor coactivator 1 (Homo sapiens), Q15788 | actives 0.12% (n = 360,000) | inhibition, % at 3.6 µM;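 active = inhibition above the campaign mean plus 3 SD, with each screening campaign given its own cutoff, cut at about 60% in these data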
LRH-1 inv ag = LRH-1 (NR5A2) inverse agonists, primary screen, cell-based, luminescence, HEK293T, StAR-luciferase reporter; LRH-1 transfected, 24 h; inhibition, % at 3.6 µM; actives 0.13% (n = 360,000);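 active = inhibition above the mean inhibition of all tested compounds plus 3 SD, cut at about 73% in these data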
LGR2 inh = inhibitors of bursicon-induced LGR2 CRE-luciferase signal, primary screen, cell-based, HEK293, CRE-luciferase reporter, bursicon stimulation. inhibition, % at 9.99 µM. Drosophila bursicon receptor LGR2 (rickets). actives 0.35% (n = 380,000). bursicon-stimulated, 4 h;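 active = drop in luminescence signal, shown as inhibition above about 50% in the replicate tests, limit read from the data, passing the limit was not always enough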;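 also: agonist challenge used bursicon conditioned medium at about half maximal strength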
NCOA3 inh = SRC3 coactivator transcriptional activity inhibitors, primary screen, cell-based, luminescence. Nuclear receptor coactivator 3 (Homo sapiens), Q9Y6Q9. actives 0.17% (n = 360,000). inhibition, % at 3.6 µM. HEK293 GAL4-SRC3 luciferase reporter. AID 588352, 2011;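 active = inhibition above a per-campaign cutoff, the mean of all compounds plus 3 SD, cut at about 60% in these data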;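 also: higher means less SRC3-driven luciferase light from the GAL4 reporter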
NCOA2 inhibitor = inhibition of GAL4-SRC2 driven luciferase reporter, primary screen, SRC2 inhibitor project, cell-based, luminescence; Nuclear receptor coactivator 2 (Homo sapiens), Q15596; inhibition, % at 9 µM; actives 0.17% (n = 370,000); HEK293 GAL4-SRC2 luciferase reporter;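 active = inhibition above the mean inhibition of all tested compounds plus 3 SD, set per campaign, cut at about 52% in these data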
Large screens that a line does not name were inactive. Most compounds without a hit are left out; they make up all but 0.48% or so of the library.

C[C@@H](NC(=O)C[C@H]1CC[C@H]2[C@@H](COC[C@H](O)CN2C(=O)Nc2ccccc2)O1)c1ccccc1	none (no result: NCOA1 inh, LRH-1 inv ag, NCOA3 inh, NCOA2 inhibitor)
CC(=O)[C@@]1(O)Cc2c(O)c3c(c(O)c2[C@H](O[C@H]2C[C@H](N)[C@H](O)[C@H](C)O2)C1)C(=O)c1ccccc1C3=O	LGR2 inh 98
Cc1onc(-c2ccccc2)c1C(=O)NC(=S)NNC(=O)c1ccc(O)cc1O	NCOA1 inh 64.0, LRH-1 inv ag 88.8, NCOA3 inh 72.6
C[C@@H]1CN([C@H](C)CO)C(=O)c2ccccc2-c2ccccc2CO[C@H]1CN(C)C(=O)CCN(C)C	none (no result: NCOA1 inh, LRH-1 inv ag, NCOA3 inh, NCOA2 inhibitor)
Cc1ccc(C(=O)O/N=C(\N)c2ccccn2)c(Cl)c1	LGR2 inh 103.5, NCOA2 inhibitor 76.8
O=C(Nc1ccc(Cl)c(C(F)(F)F)c1)c1ccncc1	none
CN1CCN(C(=O)C[C@H]2C=C[C@@H](NC(=O)c3ccc4c(c3)OCO4)[C@@H](CO)O2)CC1	none (no result: NCOA1 inh, LRH-1 inv ag, NCOA3 inh, NCOA2 inhibitor)
O=c1c2ccccc2sc2ccc(C#CC3(O)CCCCC3)cc12	NCOA1 inh 92.7, LRH-1 inv ag 90.9, LGR2 inh 100.3, NCOA3 inh 92.5, NCOA2 inhibitor 84.9
CO[C@H](CN(C)S(=O)(=O)c1ccc(Cl)cc1)[C@@H](C)CN(C(=O)Nc1ccccc1F)[C@H](C)CO	none (no result: NCOA1 inh, LRH-1 inv ag, NCOA3 inh, NCOA2 inhibitor)
CCN(CC)CCNc1ccc(C)c2sc3ccc(O)cc3c(=O)c12	NCOA1 inh 63, NCOA3 inh 64
CCCC(=O)N1CCN(c2ccc(NC(=O)c3cc4ccccc4o3)cc2Cl)CC1	NCOA3 inh 75.7 (no result: LGR2 inh)
Cc1noc(C)c1NC(=O)N[C@H]1C=C[C@H](CC(=O)N2CCN(C)CC2)O[C@@H]1CO	none (no result: NCOA1 inh, LRH-1 inv ag, NCOA3 inh, NCOA2 inhibitor)
CC(C)(C)C1CCc2c(sc(NC(=O)CSc3ncn[nH]3)c2C#N)C1 (centres undefined)	none (no result: LGR2 inh)
CNC[C@@H]1OCCCC[C@H](C)Oc2ccc(NC(=O)Nc3ccc(F)cc3)cc2C(=O)N([C@H](C)CO)C[C@H]1C	none (no result: NCOA1 inh, LRH-1 inv ag, NCOA3 inh, NCOA2 inhibitor)
COc1ccc(NC(=O)c2cccc([N+](=O)[O-])c2)cc1	none
COc1ccc(S(=O)(=O)N2CCOCC2)cc1NC(=O)CCNC(=O)c1ccc([N+](=O)[O-])cc1	LRH-1 inv ag 82.1
COC(=O)COc1ccc(-c2nccc(-c3ccccn3)n2)cc1	NCOA2 inhibitor 61.2
Cc1ccc(S(=O)(=O)NCC[C@@H]2CC[C@@H](NC(=O)C3CCOCC3)[C@H](CO)O2)cc1	none (no result: NCOA1 inh, LRH-1 inv ag, NCOA3 inh, NCOA2 inhibitor)
O=C(C1CCC1)N1CC[C@@H]2[C@H]1c1cc(-c3cccc(F)c3)ccc1N[C@@H]2CO	none (no result: NCOA1 inh, LRH-1 inv ag, NCOA3 inh, NCOA2 inhibitor)
CC(C)[C@@H]1COCc2cn(nn2)CC[C@H](Cc2ccccc2)C(=O)N1	none (no result: NCOA1 inh, LRH-1 inv ag, NCOA3 inh, NCOA2 inhibitor)
CCc1ccc(-c2nc(CSCC(=O)NCc3ccco3)c(C)o2)cc1	NCOA2 inhibitor 79.5
C[C@@H]1CN([C@H](C)CO)C(=O)c2cccc(NS(=O)(=O)c3ccc(Cl)cc3)c2O[C@@H]1CN(C)S(=O)(=O)c1cccs1	none (no result: NCOA1 inh, LRH-1 inv ag, NCOA3 inh, NCOA2 inhibitor)
O=C(N/N=C/c1ccc2ncccc2c1)c1ccco1	LGR2 inh 55
CC(C)(C)CC(=O)O/N=C(\N)c1ccccn1	LGR2 inh 61.8
CCN(CC)c1ccc(/C=N/NC(=O)c2nnn(-c3nonc3N)c2C(C)C)c(O)c1	NCOA3 inh 77
COc1cccc(S(=O)(=O)N[C@H]2CC[C@@H](CC(=O)NCc3ccc(F)cc3)O[C@H]2CO)c1	none (no result: NCOA1 inh, LRH-1 inv ag, NCOA3 inh, NCOA2 inhibitor)
CCN(C(=O)CCN1C(=O)/C(=C/c2ccccc2)SC1=S)C1CCS(=O)(=O)C1 (centres undefined)	LGR2 inh 59
COc1ccc(C(=O)Nc2ccc3c(c2)C(=O)N(C)[C@H]2CC[C@H](CC(=O)NCC4CC4)O[C@H]2CO3)cc1	none (no result: NCOA1 inh, LRH-1 inv ag, NCOA3 inh, NCOA2 inhibitor)
COc1cccc2c1C(=O)c1c(O)c3c(c(O)c1C2=O)C[C@@](O)(C(=O)CO)C[C@@H]3O[C@H]1C[C@H](N)[C@H](O)[C@H](C)O1	LRH-1 inv ag 98 (no result: LGR2 inh)
CCC1(O)C(=O)OCc2c1cc1n(c2=O)Cc2cc3c(N)cccc3nc2-1 (centres undefined)	LRH-1 inv ag 92, LGR2 inh 98, NCOA3 inh 80
COc1ccc(/C=C/C(=O)Nc2ccccc2C(=O)O)cc1	LGR2 inh 59
O=C(NC1CCCCC1)C(c1cccnc1)N(C(=O)CCl)c1cccc(Cl)c1 (centres undefined)	NCOA3 inh 69.2, NCOA2 inhibitor 56.8
COC(=O)c1ccc2nc(NC(=O)C(C)(C)C)sc2c1	LGR2 inh 64
CC1=NN(c2nc3ccccc3[nH]2)C(=O)C1Cc1ccccc1 (centres undefined)	LRH-1 inv ag 81, NCOA3 inh 75 (no result: NCOA2 inhibitor)
C/C=C/c1ccc2c(c1)O[C@@H](CN(C)Cc1ccncc1)[C@H](C)CN([C@@H](C)CO)S2(=O)=O	none (no result: NCOA1 inh, LRH-1 inv ag, NCOA3 inh, NCOA2 inhibitor)
Cc1noc(C)c1NC(=O)N(C)C[C@H]1Oc2c(NC(=O)Nc3ccccc3)cccc2C(=O)N([C@H](C)CO)C[C@H]1C	none (no result: NCOA1 inh, LRH-1 inv ag, NCOA3 inh, NCOA2 inhibitor)
O=C(NCC[C@H]1CC[C@H](NC(=O)c2cccnc2)[C@H](CO)O1)Nc1ccc(C(F)(F)F)cc1	none (no result: NCOA1 inh, LRH-1 inv ag, NCOA3 inh, NCOA2 inhibitor)
c1ccc2c(-c3ccc4nncn4c3)cncc2c1	NCOA1 inh 63.9, NCOA3 inh 61.9, NCOA2 inhibitor 55.3
CCCC#Cc1cnc2c(c1)C(=O)N([C@@H](C)CO)C[C@@H](C)[C@H](CN(C)Cc1ccccc1F)O2	none (no result: NCOA1 inh, LRH-1 inv ag, NCOA3 inh, NCOA2 inhibitor)
C[C@@H]1CCCCO[C@@H](CN(C)C(=O)CCCN(C)C)[C@@H](C)CN([C@@H](C)CO)C(=O)c2cc(NS(=O)(=O)c3cccs3)ccc2O1	none (no result: NCOA1 inh, LRH-1 inv ag, NCOA3 inh, NCOA2 inhibitor)
O=S(=O)(c1ccc(F)cc1)c1snnc1-c1ccccc1	LGR2 inh 57.7
CO/N=C/NC(=O)N1OC[C@@H]2COc3ccc4ccccc4c3[C@@H]21	none
CCCCNc1c(-c2cccc(-c3ccc(OC)cc3)c2)nc2cc(C)ccn12	LGR2 inh 91.5
CCN1C(=O)C(=O)c2cc(C)ccc21	none
CC(/C=C1\SC(=O)N(CCCC(=O)O)C1=O)=C\c1ccccc1	NCOA2 inhibitor 93
CCOc1ccc(Nc2ncnc3ccc([N+](=O)[O-])cc23)cc1	NCOA1 inh 69.2
COc1cccc2oc3cc(C#CC4(O)CCCCC4)ccc3c(=O)c12	none
C[C@H](CO)N1C[C@H](C)[C@H](CN(C)C(=O)Nc2ccccc2)OCCCC[C@H](C)Oc2ccc(NC(=O)Nc3ccc(C(F)(F)F)cc3)cc2C1=O	none (no result: NCOA1 inh, LRH-1 inv ag, NCOA3 inh, NCOA2 inhibitor)
O=C(COC(=O)c1ccccc1)Nc1ncc([N+](=O)[O-])s1	none
CCN1/C(=C/c2ccc3cc(C)cc(C)c3[n+]2CC)Sc2cc(C)ccc21	LGR2 inh 82.1
COc1ccc(CN2C[C@H](C)[C@H](OC)CN(C)C(=O)c3cc(NC(=O)C4CC4)ccc3OC[C@@H]2C)cc1	none (no result: NCOA1 inh, LRH-1 inv ag, NCOA3 inh, NCOA2 inhibitor)
CC(=O)c1ccc(NC(=O)c2noc3c2CCC3)cc1	LGR2 inh 64.0

Assay outcomes deposited in PubChem BioAssay by several laboratories.
